In the library only some 13% were active in any assay of this set; here they are far more common.
FMDV antiviral: antivirals against foot and mouth disease virus | Potency, µM (doses to about 57.9 µM), inactives show top-dose activity change, negative = inhibition, hits mostly inhibitors | FMDV antiviral cell-based qHTS | hit rate 1.2% among 410,000; calls by dose curve; tested in HEK293T cells; further: read-out not given here; potency means the concentration at half of the fitted maximal effect; on the % scale 0 is the no-effect control and ±100 the full control effect; nearly all actives have a fitted effect of over 45% in size
Shiga toxin inh: inhibitors of Shiga toxin in Vero cells; hit rate 9.2% among 290,000; Vero cells, Shiga toxin protein synthesis inhibition reporter; inhibition, % at 38.7 µM; in the data active means inhibition mostly above about 28%, no sharp cut-off; inactive means mostly below about 43%; further: 0% is about no effect
Lassa entry inh: blocks Lassa virus binding to or entry into cells | hit rate 1.2% among 300,000 | Potency, µM (top dose mostly 37.9 µM), without a hit: at the top dose activity change, negative = inhibition, most hits filed as inhibitors | Lassa virus pseudotype entry inhibition, cell reporter | AID 540256; calls by dose curve; tested in HEK293 cells; further: potency means the concentration at half of the fitted maximal effect; on the % scale 0 is the no-effect control and ±100 the full control effect; nearly all actives have a fitted effect of over 50% in size
Cycloheximide cs: counter-screen hit for Shiga toxin inhibitors, cycloheximide. hit rate 12% among 300,000. max response, %. cell reporter, cycloheximide protein synthesis inhibition counterscreen. AID 2314; in the data active means max response mostly above about 13%, no sharp cut-off; inactive means mostly below about 14%; further: read at 38.3 µM for the half of the compounds with a filed dose; 0% is about no effect
MARV entry inh: blocks Marburg virus binding to or entry into cells. Marburg virus pseudotyped entry inhibition, cell reporter. Potency, µM (highest dose often 37.8 µM), for the others: top-dose activity change, negative = inhibition, actives largely listed as inhibitors. hit rate 1.8% among 300,000. AID 540276; calls by dose curve; tested in HEK293 cells; further: potency means the concentration at half of the fitted maximal effect; on the % scale 0 is the no-effect control and ±100 the full control effect
HCV inh: inhibitors of hepatitis C virus infection | Huh7.5.1 HCVcc-Cre infection, luciferase reporter, 44 h | Potency, µM (doses to about 41.8 µM), for the others: top-dose activity change, negative = inhibition, actives largely listed as inhibitors | hit rate 3.4% among 340,000 | AID 651820; active means well fitted inhibition curve with a large enough effect; inconclusive means small, poorly fitted or top-dose-only effect, or another doubt; inactive means no such curve, though single readings can be large or run the other way; further: potency means the concentration at half of the fitted maximal effect; on the % scale 0 is the no-effect control and ±100 the full control effect
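Infectious HCV cell culture screen: compound-treated cells (1,000/well, pre-plated 4 h) are infected with HCVcc-Cre at roughly 0.5 moi and grown 44 h. Infection is quantified by luciferase signal after 15 min substrate incubation at room temperature.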
An asterisk follows results filed as active; ? = inconclusive; · = no result given; ! = not active in a repeat; [ ] = remark or other dose.

SMILES | FMDV antiviral | Shiga toxin inh | Lassa entry inh | Cycloheximide cs | MARV entry inh | HCV inh
COc1cccc(/C=N/Nc2c(Cl)cncc2Cl)c1O | 19.5% | 84.5* | ? | 31.7* | ? | ?
COc1ccc2c(c1)c1ncn(Cc3ccco3)c(=O)c1n2C | -20.4% | -8.3 | -13.8% | 12.8 | ? | 11.2µM*
CCOc1ccc2nc(N3CCCC(C(=O)NCCCN4CCOCC4)C3)sc2c1 (stereo unspecified) | 31.0% | 58.1* | · | 27.7* | · | -8.2%
CC(=O)c1ccc(S(=O)(=O)Nc2ccc(S(=O)(=O)N3CCCCC3)cc2)cc1 | 60.9% | · | · | · | · | -19.9%
O=c1[nH]c(CN2CCN(S(=O)(=O)c3ccc(Cl)cc3)CC2)nc2cc(Cl)ccc12 | -18.6% | -1.6 | 13.5% | -2.0 | 2.1% | 9.2%
CC(NC(=O)CSc1nc2c(c(C(F)(F)F)n1)CCc1ccccc1-2)c1ccccc1 (stereo unspecified) | ? | -8.9 | ? | -1.3 | ? | 12.6µM*
C/C(CC(=O)Nc1ccc2c(c1)OCCO2)=N\NC(=O)COc1ccccc1 | 27.8% | 14.5 | 6.1% | 10.1 | 1.0%[46.1 µM] | 5.3%
Cc1csc(NC(=O)CSc2nnc(-c3ccncc3)o2)n1 | -8.0% | 30.2 | 3.6% | 15.8* | -15.4% | -27.1%
CCN(CC)CCN1c2ccccc2Sc2ccccc21 | -17.6% | -11.1 | ? | -4.2 | ? | ·
O=C(Nc1ccc(Cc2ccc(NC(=O)Nc3cccnc3)cc2)cc1)Nc1cccnc1 | -1.6% | · | · | · | · | ·
Cc1ccc(C(c2sc3ncnn3c2O)N2CCCCC2)cc1 (stereo unspecified) | 25.6% | 37.3* | · | 10.1* | · | -21.6%
CCCN1C(=O)/C(=C/c2ccc(C)o2)NC1=S | · | 30.4 | · | 15.8 | · | ·
O=C(CNC(=O)C1CCCCC1)Nc1ccc(F)c(Cl)c1 | 94.5% | 44.4 | -5.5% | 12.2 | 0.3% | 6.5%
O=C(O)c1cccc(NC(=O)c2ccccc2)c1 | -6.3% | · | · | · | · | 10.0%
COC(=O)C1CCN(C(=O)c2ccc3nc(-c4cccc(OC)c4)oc3c2)CC1 | 4.3% | 95.4* | · | 76.3* | · | 15.0%
O=C(Nc1ccc(F)cc1)N1CCCCCC1 | 38.9% | 31.5* | -14.3%[46.1 µM] | 14.7* | -0.2%[46.1 µM] | -0.7%
CC(=O)c1cccc(NC(=S)N2CCN(S(=O)(=O)c3ccc(F)cc3)CC2)c1 | 1.0% | -0.3 | -7.6% | 19.2* | -23.2%[46.1 µM] | -8.1%
CS(=O)(=O)N1CCCC(c2nc(-c3ccc(S(=O)(=O)NCc4ccccc4)cc3)no2)C1 (stereo unspecified) | ? | -25.3 | ? | -2.4 | 0.13µM*! | ?
Cc1cc(C)c2c(N)c(C(=O)NN)sc2n1 | -3.9% | 77.5* | · | 45.0* | · | ?
Cc1ccc(-c2noc(C3CCCN(C(=O)c4ccccc4Br)C3)n2)cc1 (stereo unspecified) | 5.2% | 53.4* | · | 27.1* | · | 10µM*
CC1Cc2cc(/C(O)=C3\C(=O)C(=O)N(CCN(C)C)C3c3ccccc3F)ccc2O1 (stereo unspecified) | 15.6% | 77.1* | 1.1% | 17.5* | 1.1% | 1.8%
CC(C)(C)n1nnnc1C(c1cccs1)N(Cc1cccnc1)Cc1ccccc1Cl (stereo unspecified) | -14.0% | 6.3 | 0.8% | 3.5 | ? | 10µM*
COc1ccc(C(=O)Nc2ccc(OCC(=O)N3CCOCC3)cc2)c(OC)c1OC | 0.0% | 16.0 | ? | 20.8* | -3.3% | 15.8%
COc1cccc(NC(=O)CNC(=O)[C@@H]2Cc3ccccc3CN2C(=O)OC(C)(C)C)c1 | -2.6% | -9.9 | ? | -1.7 | -9.4%[46.1 µM] | -1.1%
CCOC(=O)CNC(=O)Cn1cnc2c(cnn2-c2ccc(C)cc2)c1=O | -14.0% | 2.9 | 19.3% | -1.6 | -26.8% | 12.2%
SMILES | FMDV antiviral | Shiga toxin inh | Lassa entry inh | Cycloheximide cs | MARV entry inh | HCV inh
CN(C(=O)COC(=O)Cn1cnc2ccccc21)C1CCCCC1 | -24.7% | · | 2.4% | · | -2.7% | 6.7%
Cc1ccc(S(=O)(=O)N2CCCCC2CCNC(=O)C(=O)NCCc2ccco2)cc1 (stereo unspecified) | -10.1% | · | ? | · | ? | ?
Cc1ccc2cc(NC(=O)c3ccc(C(C)(C)C)cc3)ccc2n1 | -5.2% | 25.1 | 3.9%[46.1 µM] | -3.3 | ? | ?
O=C(N/N=C/c1ccc([N+](=O)[O-])o1)c1ccncc1 | -5.3% | 4.6 | ? | 8.3 | -22.8%[46.1 µM] | ?
CSC1=N/C(=C\c2ccc(F)cc2)C(=O)S1 | -15.8% | -17.5 | ? | 7.5 | ? | -3.0%
CN(C)S(=O)(=O)c1ccc(C(=O)Oc2ccccc2)cc1 | -24.9% | 4.7 | 4.9% | -2.1 | -30.0% | -4.8%
CN(C)C(=O)c1ccc(N=Nc2c(O)c3ccccc3[nH]c2=O)cc1 | ? | · | ? | · | ? | -7.1%
CCN(CC)CCNC(=O)c1ccc(NC(=O)COc2ccc3c(c2)CCC3)cc1 | -24.3% | · | · | · | · | ?
CCOC(=O)c1c(-c2ccc(OC)cc2)oc2cc(Br)c(O)cc12 | -5.4% | -16.1 | · | -5.7 | · | ?
O=C(/C=C/c1ccc(N2CCCCC2)c([N+](=O)[O-])c1)c1ccc(O)cc1 | -15.5% | 54.9* | -62.2%[46.1 µM] | 46.7* | ? | ?
COC(=O)c1ccc(CSc2nnc3nc(C)cc(C)n23)cc1 | ? | -2.6 | -24.7% | -1.9 | 3.8%[46.1 µM] | 1.5%
Cc1ccc(S(=O)(=O)N2CCN(C(=O)c3ccc(N4CCC(C)CC4)c([N+](=O)[O-])c3)CC2)cc1 | -11.4% | · | ? | · | ? | ?
COc1cccc(C(=O)Nc2nc3ccccc3[nH]2)c1 | -66.7% | 28.6 | ? | 26.9* | ? | -15.2%
CC(C)c1ccc(/C=C2\SC(=O)N(CC(=O)NC3CCS(=O)(=O)C3)C2=O)cc1 (stereo unspecified) | 12.2% | 76.0* | · | 35.9* | · | ?
O=C(NCc1cccnc1)c1cccc(NS(=O)(=O)c2ccc(Br)cc2)c1 | -23.1% | · | 6.9% | · | ? | 12.6µM*
O=C(N/N=C/c1cnc(N2CCCCC2)s1)c1ccc(C(F)(F)F)cc1 | -29.6% | -7.3 | · | 0.7 | · | 11.2µM*
Cc1ccc(Nc2nnc(SCC(=O)Nc3cccnc3Cl)s2)cc1C | 8.1% | 51.8* | ? | 27.1* | ? | -11.9%
C[C@H](O)[C@@H]1CN2CCc3c([nH]c4ccccc34)[C@@H]2C[C@@H]1N(C)C(=S)NCCc1ccccc1 | -5.2% | · | · | · | · | ·
Cn1c(-c2ccc(F)cc2)cnc1SCC(=O)Nc1ccccc1N1CCOCC1 | -17.0% | 56.0* | 0.0% | 27.2* | -23.3% | ?
Cc1cc(N)n(-c2ccc3ccccc3c2)n1 | 30.0% | 42.6* | -3.2% | 17.9* | -28.2% | ?
COc1ccc(C(=O)OC2C(OC)OCC(O)C2O)cc1 (stereo unspecified) | -5.0% | · | -1.6%[46.1 µM] | · | 11.7%[46.1 µM] | ?
COc1ccc(NC(=O)c2cc3ccccc3oc2=O)cc1 | -87.5% | · | · | · | · | ·
O=C(CN1C(=O)/C(=C/c2c(F)cccc2Cl)Oc2ccccc21)NCc1ccco1 | · | 77.2* | · | 38.6* | · | ·
